Tgondii IFNg: T. gondii growth inhibition with IFN-gamma, primary screen, cell-based; Toxoplasma gondii growth in IFN-gamma-treated host cells; stronger effect = lower value; activity change, negative = inhibition, % (no concentration beside the values); hit rate 3.8% among 69,000; in the data active = activity change below about -70%, passing the limit was not always enough;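 also: host cells are HeLa cells infected with Toxoplasma gondii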
An asterisk follows results filed as active; ! = not active in a repeat. This excerpt belongs to a sample that is enriched for hits.

What do the screens show for `N#Cc1cccc(NC2COC3(CCN(Cc4ccoc4)C3)C2)n1` (configuration not stated)?
Tgondii IFNg: -33

What do the screens show for `CCCCCCN1CCN(c2cccc(Cl)c2)CC1`?
Tgondii IFNg: 11

Results for C[C@@H]1C[C@@H]([C@H](O)CC2CC(=O)NC(=O)C2)C(=O)[C@@H](C)C1 ?
Tgondii IFNg: -79*

Results for O=C(/C=C/c1ccccc1)C1C(=O)NC23CCCCC2C1c1ccccc1O3 (configuration not stated) ?
Tgondii IFNg: -64

What do the screens show for `O=C(NC1CC2(CCN(Cc3ccccn3)C2)C1)c1cnccn1` (configuration not stated)?
Tgondii IFNg: 3

What do the screens show for `CCCN1CCC[C@@H]2Cc3[nH]ncc3C[C@H]21`?
Tgondii IFNg: -73*

What do the screens show for `COc1ccc(/C=C/C(=O)C2C(=O)N(C)C34CCCC3C2c2ccccc2O4)cc1` (configuration not stated)?
Tgondii IFNg: 13

What do the screens show for `CC(Cc1cccnc1)NCc1c(C(=O)N2CCCCCCC2)nc2ccc(Cl)cn12` (configuration not stated)?
Tgondii IFNg: -43

Results for COc1cccc(CNC(=O)c2cc3cccnc3n(Cc3ccc(Cl)cc3)c2=O)c1 ?
Tgondii IFNg: -47

How did CN(C)C(=O)CN1CCN(C)C(=O)C12CCN(c1ncccn1)C2 (configuration not stated) do in these assays?
Tgondii IFNg: 4

Results for CNC(=O)c1ccc(CN2CC=C(c3cnn(C)c3)CC2)o1 ?
Tgondii IFNg: -1

Results for CC(NC(=O)c1cc2cccnc2n(Cc2ccc(Cl)cc2)c1=O)c1ccccc1 (configuration not stated) ?
Tgondii IFNg: -13

What do the screens show for `Cc1cccnc1CN1CC[C@@H]2OCCN(S(=O)(=O)C3CC3)[C@@H]2C1`?
Tgondii IFNg: -9

What do the screens show for `CN1[C@H]2CC[C@@H]1CN(c1ccnc(N)n1)CC2`?
Tgondii IFNg: -45

Results for Clc1cncc(OC[C@H]2CO[C@@H]3CN(Cc4cccs4)C[C@@H]23)c1 ?
Tgondii IFNg: -36

What do the screens show for `COc1ccc2c(CN3CCC(CN)C3)cn(C)c2c1` (configuration not stated)?
Tgondii IFNg: 17

What do the screens show for `Fc1cnc(NC2COC3(CCN(Cc4ccccc4)C3)C2)nc1` (configuration not stated)?
Tgondii IFNg: -5

How did Cn1cc(N2CCC3(CCN(Cc4ccncc4)C3)C2=O)cn1 (configuration not stated) do in these assays?
Tgondii IFNg: -64

What do the screens show for `Cc1ccc(NC(=O)c2cc3cccnc3n(Cc3ccc(F)cc3)c2=O)cc1F`?
Tgondii IFNg: -35

Results for NS(=O)(=O)c1ccc(NC(=O)c2cc3cccnc3n(Cc3ccc(F)cc3)c2=O)cc1 ?
Tgondii IFNg: 5

How did CC(NC(=O)c1cc2cccnc2n(Cc2ccc(F)cc2)c1=O)c1ccccc1 (configuration not stated) do in these assays?
Tgondii IFNg: -115*

Results for O=C(Nc1ccccc1)c1cc2cccnc2n(Cc2ccccc2F)c1=O ?
Tgondii IFNg: 81

How did CN(C)C(=O)CN1CCC2C1CC(=O)N2Cc1cccnc1 (configuration not stated) do in these assays?
Tgondii IFNg: 6

How did COc1ccc2c(c1)C1(CCN(C(=O)c3nn(C)c4ccccc34)CC1)CC2CC(=O)O (configuration not stated) do in these assays?
Tgondii IFNg: -74*

What do the screens show for `Cc1cnc(C(=O)N2C[C@H]3CN(Cc4cccnc4)C[C@@H]3C2)cn1`?
Tgondii IFNg: -5

Results for CS(=O)CCCCN=C=S (configuration not stated) ?
Tgondii IFNg: 10

Results for Cc1noc(C)c1CN1CCO[C@@H]2[C@H]1CC[C@H]2Oc1ccccn1 ?
Tgondii IFNg: -45

Results for COCC(C)NC(=O)c1cc2cccnc2n(Cc2ccc(F)cc2)c1=O (configuration not stated) ?
Tgondii IFNg: -50

What do the screens show for `Clc1ccc(Cl)c(C2NCCc3[nH]cnc32)c1` (configuration not stated)?
Tgondii IFNg: 4

Results for Cc1cc(C)c(NC(=O)c2cc3cccnc3n(Cc3ccccc3F)c2=O)c(C)c1 ?
Tgondii IFNg: -83*

Results for C[C@]12CC[C@H]3[C@@H](CC[C@]4(O)C[C@@H](O)CC[C@]34C=O)[C@@]1(O)CC[C@@H]2C1=CC(=O)OC1 ?
Tgondii IFNg: -63

Results for O=c1[nH]c2ccccc2n1C1CCN(CCCC(c2ccc(F)cc2)c2ccc(F)cc2)CC1 ?
Tgondii IFNg: -95*!

Results for NC(=O)c1cn(C2OC(CO)[C@H](O)[C@@H]2O)c2ncnc(N)c12 (some centres not stated) ?
Tgondii IFNg: -83*

How did COC(=O)C[C@@](O)(CCC(C)(C)O)C(=O)O[C@@H]1C(OC)=C[C@]23CCCN2CCc2cc4c(cc2[C@@H]13)OCO4 do in these assays?
Tgondii IFNg: -84*

Results for COc1ccc(NC(=O)c2c(O)c3cccnc3n(Cc3ccccc3)c2=O)cc1Cl ?
Tgondii IFNg: 144

Results for O=C(NCCc1ccccc1)c1cc2cccnc2n(Cc2ccc(F)cc2)c1=O ?
Tgondii IFNg: 121

What do the screens show for `COc1ccc(C[C@H]2NC[C@H](O)[C@H]2OC(C)=O)cc1`?
Tgondii IFNg: -75*

Results for CC(C)N(C)CC1COC2(CNCCOC2)C1 (configuration not stated) ?
Tgondii IFNg: -8

Results for CN1CCc2c(COCC(=O)N3CCCC3)cncc2C1 ?
Tgondii IFNg: 0

How did c1ccc2c(C3=NCCCCN3)c[nH]c2c1 do in these assays?
Tgondii IFNg: -5

How did c1cncc(CN2CCC3OCCCC3(COCC3CC3)C2)c1 (configuration not stated) do in these assays?
Tgondii IFNg: 61

How did CNC(=O)C1=NOC2(CCN(Cc3ccccn3)C2)C1 (configuration not stated) do in these assays?
Tgondii IFNg: -45

How did CN1CCNC(=O)C12CCN(c1cccnc1)CC2 do in these assays?
Tgondii IFNg: 200

How did Cc1nnc2ccc(-c3cccc(C(F)(F)F)c3)nn12 do in these assays?
Tgondii IFNg: -80*

What do the screens show for `CCCN(CCC)C1CCc2ccc(O)cc2C1` (configuration not stated)?
Tgondii IFNg: -76*!

How did CC(C)N1CCO[C@H]2CN(Cc3ccsc3)C[C@@H]21 do in these assays?
Tgondii IFNg: 17

How did CN1CC2(CCN(CC(=O)NCc3ccccn3)C2)OC1=O (configuration not stated) do in these assays?
Tgondii IFNg: -3

How did CN1C[C@@H](COCc2cccnc2)[C@]2(CCN(C(=O)N(C)C)C2)C1 do in these assays?
Tgondii IFNg: 1

How did CN(CCCC1CCCO1)C1CCNCC1 (configuration not stated) do in these assays?
Tgondii IFNg: 1

Results for CCN1CCN(C(=O)Cc2ccc(Nc3ncc(F)c(Nc4ccc(C(=O)Nc5ccccc5Cl)cc4)n3)cc2)CC1 ?
Tgondii IFNg: -73*

What do the screens show for `C1CCN2C(C1)N1CCCCC1N1CCCCC21` (configuration not stated)?
Tgondii IFNg: -19

What do the screens show for `C[C@@H]1O[C@@H](O[C@@H]2C[C@@H](O)[C@]3(CO)[C@H]4[C@H](O)C[C@]5(C)[C@@H](C6=CC(=O)OC6)CC[C@]5(O)[C@@H]4CC[C@]3(O)C2)[C@H](O)[C@H](O)[C@H]1O`?
Tgondii IFNg: -81*

How did CCN(CC)Cc1ccc(C(=O)N(C)c2nc3c(s2)C2CCC(C3)N2C)o1 (configuration not stated) do in these assays?
Tgondii IFNg: -10
